This is a sample that favours compounds with a hit; in the whole collection about 3.1% have one here.
Tau fibril ThT: blocks human tau fibril formation measured by thioflavin T; P10636; hit rate 2.1% among 270,000; Potency, µM (highest dose often 57.4 µM), inactives show at the highest dose activity, negative = inhibition, most hits filed as inhibitors; AID 1460; recombinant tau K18 P301L, heparin-induced fibrillization, ThT fluorescence; further: nearly all actives have a fitted effect of over 55% in size
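In this qHTS, human K18 P301L tau is incubated with compound and heparin for 6 hr at 37 C, and Thioflavin T fluorescence then reports fibril load.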
GoLoco inh red: blocks human Gai1 binding to RGS12 GoLoco peptide, red readout | hit rate 0.44% among 230,000 | Potency, µM (highest dose often 61.6 µM), for inactives: at the top dose activity, negative = inhibition, usual class: inhibitors | Gai1:RGS12 GoLoco peptide FP, rhodamine, 10 min | P63096; active means well fitted inhibition curve with a large enough effect, not every such curve was filed as active; inactive means no such curve, though single readings can be large or run the other way; further: nearly all actives have a fitted effect of over 30% in size
TRb-SRC2 inh: inhibitors of human thyroid hormone receptor beta-SRC2 interaction; P10828; AID 1469; TRbeta-SRC2 peptide binding, fluorescence polarization; receptor liganded with 1 µM T3; Potency, µM (titrated, usually from 106 µM), for inactives: at the top dose activity change, negative = inhibition, usual class: inhibitors; hit rate 0.065% among 280,000;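 further: plate controls were bound peptide for no effect and peptide without receptor for full effect; nearly all actives have a fitted effect of over 50% in size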
Target sequence (P10828 whole entry, looked up): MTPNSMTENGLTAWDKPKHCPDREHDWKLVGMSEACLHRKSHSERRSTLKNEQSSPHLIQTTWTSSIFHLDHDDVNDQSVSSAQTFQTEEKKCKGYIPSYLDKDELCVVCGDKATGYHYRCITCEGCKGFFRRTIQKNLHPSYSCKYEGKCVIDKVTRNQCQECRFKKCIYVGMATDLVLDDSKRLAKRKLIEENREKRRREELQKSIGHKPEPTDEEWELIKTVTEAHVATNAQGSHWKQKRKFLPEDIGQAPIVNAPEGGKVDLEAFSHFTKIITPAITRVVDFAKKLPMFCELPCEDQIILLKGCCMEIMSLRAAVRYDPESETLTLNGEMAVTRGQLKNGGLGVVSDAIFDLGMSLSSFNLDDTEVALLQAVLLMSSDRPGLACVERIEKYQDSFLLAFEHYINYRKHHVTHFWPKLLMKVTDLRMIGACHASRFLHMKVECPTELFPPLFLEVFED
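Fluorescence polarization of 20 nM Texas Red SRC2 peptide with 0.6 uM human TRb ligand-binding domain, in Tris buffer with 1uM T3 and 5% DMSO. Incubated 5 hr ambient; normalized to unbound and bound controls.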
TR SRC2 fluor cs: alters Texas Red total fluorescence, flagging assay interference; TRb/SRC2 Texas Red total fluorescence interference; Potency, µM (titrated, usually from 106 µM), inactives show at the highest dose fluorescence change, negative = quenching; AID 1479; hit rate 0.29% among 280,000; active means well fitted curve in either direction with a large enough effect; inconclusive means small, poorly fitted or top-dose-only effect
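Human TRβ ligand-binding domain (0.6 uM) and Texas Red SRC2 peptide (20 nM) in Tris buffer with 1 uM T3 and 5% DMSO were incubated with pinned compound for 5 hr at ambient temperature. Total fluorescence was computed as S + 2P (555/632 nm).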
Tau fibril FP: inhibitors of human tau fibril formation; P10636; K18 P301L tau heparin fibrillization, Alexa594 FP, 6 h; Potency, µM (titrated, usually from 57.7 µM), for the others: top-dose activity, negative = inhibition, usual class: inhibitors; hit rate 0.39% among 280,000; AID 1468; further: nearly all actives have a fitted effect of over 55% in size
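Heparin (20 uM) drove fibril formation of recombinant tau K18 P301L, 15 uM unlabeled with 0.24 uM Alexa 594 label, for 6 hr at 37 C in 100 mM sodium acetate pH 7. Fluorescence polarization (555/632 nm) read 1 hr after 30 uM ThT.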
Tau fluor cs: counter-screen for tau fibril formation inhibitors; tau K18 P301L (four-repeat tau fragment) Alexa594 fluorescence, heparin fibrillization; Potency, µM (doses to about 57.7 µM), inactives show top-dose activity change, negative = decrease; hit rate 0.93% among 280,000; AID 1463; further: nearly all actives have a fitted effect of over 55% in size
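Human K18 P301L tau (15 uM unlabeled plus 0.24 uM Alexa 594-labeled, final) in 100 mM sodium acetate pH 7 was mixed with compound and 20 uM heparin and incubated 6 hr at 37 C.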
Starred values were filed as active, the others as inactive; ? = inconclusive; / = not tested or not shown; [ ] = dose if it differs, or a comment. Unless noted, the call rests on the fitted dose curve; in most records, active means well fitted curve in the direction sought with a large enough effect; inconclusive means small, poorly fitted or top-dose-only effect, or another doubt; inactive means no such curve, though single readings can be large; an effect the other way counts as inactive or inconclusive. Unless noted, on the % scale 0 is the no-effect control and ±100 the full control effect; potency means the concentration at half of the fitted maximal effect.

SMILES	Tau fibril ThT	GoLoco inh red	TRb-SRC2 inh	TR SRC2 fluor cs	Tau fibril FP	Tau fluor cs
Cc1ccc(CSCC(=O)Nc2ccc(F)cc2)cc1	-9.1%	15.2%	-5.4%	-2.1%	-3.4%	-14.3%
Cc1ccc(NC(=S)N(CCN(C)C)Cc2cc3cccc(C)c3[nH]c2=O)cc1	-4.3%	8.5%	3.1%	-1.9%	-4.6%	-1.0%
COc1ccc(-n2c(C)c3c(OC)cccc(=O)c3c2C)cc1	17.8µM*	5.3%	7.7%	3.8%	?	-22.7%
CN1c2ccccc2N(C)C1(C)c1ccccc1	3.9%	1.26µM*	-3.6%	-5.0%	0.7%	8.4%
Cc1ccc2c(Cl)cc(Cl)c(OCC(=O)N3CCCC3)c2n1	-13.7%	-3.6%	-9.3%	1.8%	0.2%	-5.0%
CC(C)/C(=N/[N+](C)(C)C)c1ccccc1	/	2.82µM*	/	/	/	/
O=c1[nH]c(-[n+]2ccccc2)c(/C=N/NC([S-])=Nc2ccccc2)s1	28.2µM*	8.7%	-1.8%	-1.1%	?	-22.8%
Oc1ccc(/C=C/c2nc(-c3ccccc3O)n(-c3ccccc3)n2)c(O)c1	?	/	2.6%	-6.7%	?	5.62µM*[quencher]
CNc1ccc(Br)cc(C(=O)/C=C/c2ccc(OC)cc2OC)c1=O	11.2µM*	88.2%	3.3%	-3.8%	?	?
Cc1cccc2c1[nH]c1nc(N/N=C\c3ccco3)nnc12	6.31µM*	0.7%	-16.2%	-1.0%	-6.6%	-27.6%
COC(=O)C1CCN(CC(=O)Nc2cc(Cl)ccc2OC)CC1	-7.2%	3.6%	-1.4%	-3.6%	-1.4%	-19.5%
Cc1sc2c(c1C)c(=O)n(Cc1ccccc1)c(=O)n2CC(=O)Nc1cccc(Cl)c1	?	/	1.6%	-46.9%	31.6µM*	-24.4%
CCCCc1n[nH]c2c1/C(=N/OCC)CC(C)(C)C2	-6.1%	-13.7%	3.4%	-2.4%	5.1%	-11.2%
NNc1nc2c(F)cc(F)cc2s1	12.6µM*	-1.4%	-5.2%[53 µM]	-0.9%[53 µM]	-4.8%	?
Cc1cc(C)c(NC(=O)c2ccc[n+](Cc3ccc([N+](=O)[O-])cc3)c2)c(C)c1	-1.2%	11.9%	-0.2%	-4.1%	0.5%	3.0%
Fc1ccccc1-c1ccc(/C=N/Nc2nc3ccccc3[nH]2)o1	6.31µM*	15.1%	5.1%[53 µM]	-0.5%[53 µM]	9.3%	14.1µM*[quencher]
CN1N=C(C(=O)N2CCc3c([nH]c4ccccc34)C2c2ccccc2Cl)CCC1=O (centres undefined)	-9.5%	6.5%	-2.0%	0.4%	2.7%	-5.6%
COc1cc(/C=N/N(C)c2ccccc2)cc(Cl)c1O	?	-19.8%	3.2%	-3.4%	?	14.1µM*[quencher]
CC[n+]1c(C)cc2c(sc3ccccc32)c1C	-6.4%	4.47µM*	6.4%	-0.4%	-4.4%	0.2%
O=C(Nc1cccc(-c2csc(-c3ccccc3)n2)c1)c1cccs1	?	5.1%	7.2%	-5.8%	14.1µM*	?
CCOC(=O)c1sc2ncnc(NCC(c3cccs3)N(C)C)c2c1C (centres undefined)	-9.8%	59.1%	9.3%	1.0%	0.1%	-13.6%
CC(=O)Nc1ccc(S(=O)(=O)N2CCN(c3nc(NC4CCCC4)c4ccccc4n3)CC2)cc1	-16.6%	-0.9%	-10.3%	-1.6%	22.4µM*	14.1µM*[quencher]
CCOc1cc(/C=C(\C#N)c2[nH]nc(N)c2C#N)ccc1O	14.1µM*	34.6%	7.5%	-13.5%	-3.1%	?
COc1ccc(Nc2cc(C)c3ccc(O)cc3n2)cc1	/	-18.8%	6.2%	-14.5%	3.3%	?
CN(C)c1ccc(N/C=C/C(=O)c2ccco2)cc1	2µM*	-46.1%	-13.6%	0.3%	?	?
COc1ccc(/C=N/NC(=O)CCn2c3ccccc3c3ccccc32)cc1O	?	2.0%	-1.5%	0.2%	-9.5%	17.8µM*[quencher]
O=C(CCC1COc2ccccc2O1)NCc1ccco1 (centres undefined)	?	-4.6%	-4.8%	-3.3%	-6.9%	-1.3%
COc1ccnc(CSC(N)=Nc2ccccc2OC)c1	31.6µM*	0.2%	-24.8%	-1.0%	?	-19.0%

Screens (PubChem BioAssay)
